From PubChem BioAssay come the findings set out here.

Each structure is given as a SMILES string. Calls of active or inactive are those of the source.

Assay [1] concerns Plasmodium falciparum Sir2 (PF13_0152, Sir2A). Briefly: pfSir2 binders on small-molecule microarrays, primary screen, biochemical, small-molecule microarray, 635 nm fluorescence (AID 1098).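 Also: score merges spot fluorescence intensity with its signal-to-noise ratio.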 As to conditions: small-molecule microarray binding, fluorescence 635 nm; higher = more signal.
Assay [2] can be described thus: small-molecule microarray binders of probe aDKK1, primary screen, biochemical, biotinylated probe, 635/667 nm fluorescence (AID 1099).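 Also: score merges 667nm spot fluorescence with signal to noise across triplicate slides; reference of the scale not given here.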 As to conditions: higher = more signal.
A short description of assay [3]: small-molecule microarray binders of probe aCHRDL2, primary screen, biochemical, biotinylated probe, 635/667 nm fluorescence (AID 1100). As to conditions: higher = more signal.
A short description of assay [4]: splicing luciferase reporter signal modulators, primary screen, spliceosome inhibition project, cell-based, HEK293, splice +/- reporter (AID 1101).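 Also: HEK293 cells carrying a splicing-competent luciferase reporter gene; test concentration not given here.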 As to conditions: luminescence, 24 h, higher = more signal, called active from +8 up or from −8 down.
The target in assay [5] is Fibroblast growth factor 10 (Homo sapiens) (UniProt O15520). Briefly: FGF10 binders on small-molecule microarrays, primary screen, biochemical, small-molecule microarray, 635 nm fluorescence (AID 1102). As to conditions: FGF10 binding, fluorescence 635 nm, higher = more signal.
Fibroblast growth factor 10 (Homo sapiens), sequence (O15520 whole entry, looked up): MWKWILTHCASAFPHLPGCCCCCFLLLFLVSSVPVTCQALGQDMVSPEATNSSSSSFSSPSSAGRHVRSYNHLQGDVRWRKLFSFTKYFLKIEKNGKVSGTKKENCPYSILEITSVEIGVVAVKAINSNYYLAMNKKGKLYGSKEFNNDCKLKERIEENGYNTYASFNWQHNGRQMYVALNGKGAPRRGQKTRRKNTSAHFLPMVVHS
The subject of assay [6] is glycogen synthase kinase-3 (GSK3A per assay name; protocol says GSK3B). Briefly: GSK3 binders on small-molecule microarrays, primary screen, biochemical, small-molecule microarray, 635 nm fluorescence, GSK3A (AID 1103). Also: the record names both GSK3A and GSK3B. As to conditions: small-molecule microarray binding, fluorescence 635 nm; higher = more signal.
The target of assay [7] is Epidermal growth factor receptor (Homo sapiens) (UniProt P00533). The assay can be described thus: EGFR binders on small-molecule microarrays, primary screen, biochemical, small-molecule microarray, 635 nm fluorescence (AID 1104).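 Also: score merges 667 nm emission intensity with spot signal to noise over triplicate slides.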 As to conditions: EGFR binding, higher = more signal.
Epidermal growth factor receptor (Homo sapiens), sequence (P00533 whole entry, looked up): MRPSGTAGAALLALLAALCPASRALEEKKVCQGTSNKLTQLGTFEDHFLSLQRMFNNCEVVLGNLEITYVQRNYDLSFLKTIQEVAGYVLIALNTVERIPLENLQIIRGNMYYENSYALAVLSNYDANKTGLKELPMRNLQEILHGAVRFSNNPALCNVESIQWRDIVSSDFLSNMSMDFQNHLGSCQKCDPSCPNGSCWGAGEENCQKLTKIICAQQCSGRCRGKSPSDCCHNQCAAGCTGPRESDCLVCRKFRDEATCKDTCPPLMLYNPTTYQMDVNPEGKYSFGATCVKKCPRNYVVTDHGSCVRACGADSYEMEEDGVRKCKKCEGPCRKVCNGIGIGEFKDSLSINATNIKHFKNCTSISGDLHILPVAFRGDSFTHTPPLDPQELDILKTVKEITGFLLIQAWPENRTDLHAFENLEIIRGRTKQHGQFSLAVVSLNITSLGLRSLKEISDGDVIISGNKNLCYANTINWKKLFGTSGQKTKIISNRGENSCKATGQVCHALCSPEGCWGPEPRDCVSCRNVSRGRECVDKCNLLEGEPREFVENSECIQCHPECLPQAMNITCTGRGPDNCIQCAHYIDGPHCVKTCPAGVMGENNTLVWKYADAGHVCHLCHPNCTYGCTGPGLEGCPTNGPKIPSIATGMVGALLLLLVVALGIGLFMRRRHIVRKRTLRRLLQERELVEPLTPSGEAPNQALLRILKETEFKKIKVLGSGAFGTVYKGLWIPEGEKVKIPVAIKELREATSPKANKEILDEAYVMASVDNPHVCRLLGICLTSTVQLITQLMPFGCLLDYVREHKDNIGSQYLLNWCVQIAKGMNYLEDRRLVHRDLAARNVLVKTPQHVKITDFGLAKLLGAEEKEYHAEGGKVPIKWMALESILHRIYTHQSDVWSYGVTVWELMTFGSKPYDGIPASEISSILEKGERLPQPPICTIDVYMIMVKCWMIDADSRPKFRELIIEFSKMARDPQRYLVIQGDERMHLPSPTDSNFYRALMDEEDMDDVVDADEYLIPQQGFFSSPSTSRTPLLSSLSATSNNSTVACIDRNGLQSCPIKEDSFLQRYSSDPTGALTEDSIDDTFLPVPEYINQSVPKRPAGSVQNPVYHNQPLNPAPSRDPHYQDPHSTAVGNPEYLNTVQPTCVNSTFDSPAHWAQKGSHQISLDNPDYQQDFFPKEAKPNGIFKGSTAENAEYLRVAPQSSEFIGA
Assay [8] addresses Follistatin-related protein 3 (Homo sapiens) (UniProt O95633). The assay can be described thus: FSTL3 binders on small-molecule microarrays, primary screen, biochemical, small-molecule microarray, 635 nm fluorescence (AID 1105).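 Also: score merges emission near 667 nm and signal to noise per printed spot across three slides.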 As to conditions: FSTL3 binding, higher = more signal.
The target of assay [9] is Dickkopf-related protein 1 (Homo sapiens) (UniProt O94907). The assay can be described thus: DKK1 binders on small-molecule microarrays, primary screen, biochemical, small-molecule microarray, 635 nm fluorescence scan (AID 1106).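 Also: score merges emission near 667 nm with signal to noise over three replicate slides.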 As to conditions: DKK1 binding, higher = more signal.
Dickkopf-related protein 1 (Homo sapiens), sequence (O94907 whole entry, looked up): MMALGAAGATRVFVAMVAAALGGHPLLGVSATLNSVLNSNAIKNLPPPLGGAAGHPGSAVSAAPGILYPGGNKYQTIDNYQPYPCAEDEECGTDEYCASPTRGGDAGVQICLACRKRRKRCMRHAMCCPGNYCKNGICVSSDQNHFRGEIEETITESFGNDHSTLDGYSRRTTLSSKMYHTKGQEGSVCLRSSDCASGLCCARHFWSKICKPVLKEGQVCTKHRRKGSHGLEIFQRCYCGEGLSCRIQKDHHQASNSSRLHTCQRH
The test system of assay [10] is Inhibin beta A chain (activin A). The assay can be described thus: INHBA (activin A) binders on microarrays, primary screen, biochemical, small-molecule microarray, 635 nm fluorescence scan (AID 1107).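 Also: mouse activin A protein probed at 4.33 µg/mL on printed slides; score merges bound-protein fluorescence near 667 nm with spot signal-to-noise.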 As to conditions: small-molecule microarray binding, higher = more signal.

Follistatin-related protein 3 (Homo sapiens), sequence (O95633 whole entry, looked up): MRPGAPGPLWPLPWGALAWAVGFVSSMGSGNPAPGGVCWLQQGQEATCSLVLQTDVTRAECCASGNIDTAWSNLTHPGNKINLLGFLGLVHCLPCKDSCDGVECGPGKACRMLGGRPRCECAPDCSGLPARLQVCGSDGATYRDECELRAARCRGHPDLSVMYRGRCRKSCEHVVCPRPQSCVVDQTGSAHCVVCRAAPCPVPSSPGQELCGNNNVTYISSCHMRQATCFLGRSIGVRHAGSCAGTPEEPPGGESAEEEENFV

Consider `COC(=O)[C@@]1(Cc2ccc(OC)cc2)[C@H]2c3cc(C(=O)N(C)C)n(Cc4cc(F)c(F)c(F)c4)c3C[C@H]2CN1C(=O)c1ccccc1`, for which the composite z-score in assay [1] was 0.85; in assay [2], 1.59; in assay [3], 1.03; in assay [5], 0.519; in assay [6], 1.02; in assay [7], 0.261. Moreover, the composite z-score in assay [8] was 0.745; in assay [9] it was -0.958; in [10], 0.882. In addition, in assay [4], the z-score is -2.2 (inactive).
Take `COc1ccc([Si](C)(C)[C@@H]2[C@@H](CCO)O[C@]3(C(=O)N(Cc4ccc(N5C(=O)c6ccccc6Oc6ccccc65)cc4)c4ccccc43)[C@H]2C)cc1`: the composite z-score was -0.364 in [1]; -0.0754 in assay [2]; 0.543 in assay [3]; -0.791 in assay [5]; -1.07 in assay [6]; -1.57 in assay [7]. Besides, the composite z-score in [8] is -0.644; in assay [9] it was -0.815; in [10], -0.557. In assay [4], the z-score is -0.853 (inactive).
Take `C[N+](C)(C)CCCC[C@@H]1NC(=O)[C@@H]2C[C@H](C(=O)NCCCCCNC(=O)CS)[C@H](c3cccc(OCCO)c3)N2C1=O`: the composite z-score was 1.71 in assay [1]; -0.14 in [2]; -0.149 in [3]; 0.545 in [5]; 0.23 in [6]; 0.0868 in assay [7]. In addition, the composite z-score in assay [8] is -0.19; in [9], 0.585; in assay [10], -0.003. The z-score in assay [4] was 0.241 (inactive).
Regarding `COCCOC(=O)N1C(=O)[C@@]2(c3cc(C#CCNC(N)=O)ccc31)[C@H](C(N)=O)[C@H]1C(=O)O[C@H](c3ccccc3)[C@H](c3ccccc3)N1[C@@H]2c1ccc(OCCO)cc1`, the composite z-score in assay [1] is 1.05; in assay [2], 0.0301; in assay [3] it was 0.721; in assay [5], 0.535; in assay [6], 0.737; in assay [7], 0.793. Moreover, the composite z-score in assay [8] worked out at 1.45; in [9], 0.825; in [10], 1.35. Moreover, in assay [4], the z-score was 0.731 (inactive).
Consider `NC(=O)NCC#Cc1ccc2c(c1)[C@]1(C(=O)N2)[C@H](c2ccc(OCCO)cc2)N2[C@H](c3ccccc3)[C@H](c3ccccc3)OC(=O)[C@H]2[C@@H]1C(=O)N1CCCCCCC1`, for which the composite z-score in assay [1] was found to be 1.72; in assay [2], 2.51; in assay [3], 1.17; in [5], 1.5; in assay [6], 1.27; in [7] it was 1.71. Also, the composite z-score in assay [8] was 1.64; in assay [9], 2.25; in [10], 1.5. For the same compound, in [4], the z-score is 0.238 (inactive).
In the case of `C=C(/C(=C/C[C@@H](OC(=O)c1ccncc1)c1ccccc1OCCO)c1cnc2ccccc2c1)C(C)C`, the composite z-score in assay [1] was 0.25; in assay [2], 0.0171; in assay [3], -0.21; in assay [5], 1.55; in assay [6], 1.29; in assay [7], 1.23. Moreover, the values for the composite z-score in [8], in [9] and in [10] were 1.61, 0.413 and 1.77, respectively. Besides, the z-score in [4] was -2.43 (inactive).
For `CCOC(=O)C[C@H]1[C@H](OC(=O)c2cc3ccccc3oc2=O)[C@@H](NC(=O)c2ccc3ccccc3n2)c2cc(OCCCO)ccc2N1C(=O)c1ccc2ccccc2n1`, the composite z-score is 0.522 in [1]; 0.273 in assay [2]; -0.033 in assay [3]; 1.13 in assay [5]; 0.743 in [6]; 0.503 in [7]. Also, the results for the composite z-score in assay [8], in [9] and in [10] were 1.3, 1.01 and 0.626, respectively. Moreover, the z-score in [4] was 0.613 (inactive).
As for `COCCOC(=O)N1C(=O)[C@@]2(c3cc(C#CCCO)ccc31)[C@H](C(=O)N1CCc3cc(OC)c(OC)cc3C1)[C@H]1C(=O)O[C@H](c3ccccc3)[C@H](c3ccccc3)N1[C@@H]2c1ccc(OCCO)cc1`, the composite z-score in assay [1] was 1.19; in [2] it was 0.125; in [3], -0.199; in assay [5] it was 1.37; in assay [6], 1.2; in assay [7], 0.846. Besides, the composite z-score in [8] was determined as 1.4; in [9], 0.609; in assay [10], 0.0945. In assay [4], the z-score is -0.575 (inactive).
Regarding `O=C1OCCC=C[C@H]2OC34C=CCN(Cn5nnc6ccccc65)C(=O)[C@H]3N(CCCCCO)C(=O)[C@@H]4C12` (stereo not given in full), the composite z-score is 1.18 in [1]; -0.181 in assay [2]; 0.311 in [3]; -0.691 in assay [5]; -0.368 in [6]; -0.97 in assay [7]. Further, the figures for the composite z-score in assay [8], in [9] and in [10] were -1.09, -0.925 and 0.0469, respectively. For the same compound, the z-score in assay [4] is 0.227 (inactive).
In the case of `CCCCC(O)C1C=CC2C(=O)N(Cc3ccccc3)C(=O)C2N1n1cnnc1` (stereo not given), the composite z-score in assay [1] was 0.769; in [2] it was -0.0884; in [3], 0.213; in assay [5], 0.303; in [6], 0.144; in [7], 0.188. Further, the composite z-score was 0.412 in assay [8], 0.178 in assay [9] and 1.05 in [10]. Moreover, the z-score in assay [4] is -0.75 (inactive).
For the compound `[N-]=[N+]=Nc1ccccc1C[C@]1(C(=O)NCCN2CCOCC2)N=C(c2ccc(OCCCO)cc2)O[C@H]1c1ccccc1N=[N+]=[N-]`, the composite z-score in assay [1] stood at 1.15; in assay [2] it was 0.63; in assay [3] it was 1.07; in [5], 1.47; in [6] it was 1.29; in assay [7] it was 0.472. Moreover, the composite z-score in [8] came to 1.2; in assay [9], 0.418; in [10], 1.18. In addition, the z-score in [4] is -1.41 (inactive).
In the case of `COc1ccccc1CN1C(=O)c2ccccc2[C@@H](C(=O)NCC(C)C)[C@@H]1c1ccc(CO)cc1`, the composite z-score was 1.05 in assay [1]; 0.543 in assay [2]; 0.705 in assay [3]; 0.773 in [5]; -0.0674 in assay [6]; -0.318 in assay [7]. The composite z-score in [8] came out at 0.0144; in assay [9], 0.213; in assay [10], 0.002. Moreover, in assay [4], the z-score is -0.8 (inactive).
`O=c1c2ccc(Br)cc2nc(-c2ccccc2)n1Cc1cccc(O)c1`: the composite z-score came to 0.524 in [1]; 0.864 in assay [2]; 0.715 in assay [3]; 0.528 in assay [5]; 0.476 in assay [6]; 0.145 in [7]. The composite z-score worked out at 0.547 in assay [8], 0.0301 in assay [9] and 0.41 in [10]. Further, the z-score in assay [4] was -0.376 (inactive).
With `CC1=C2[C@@H](CCc3ccccc3)OB(O)C[C@@H]2[C@@H]2C(=O)C=CC(=O)[C@@H]2C1`, the composite z-score in assay [1] was 0.338; in assay [2] it was -0.102; in assay [3], -0.48; in [5] it was 1.28; in assay [6] it was 0.612; in assay [7] it was 0.309. In addition, the composite z-score in assay [8] amounted to 0.853; in assay [9] it was 0.636; in assay [10], 0.729. The z-score in assay [4] was 3.33 (inactive).
